# Key:
# Assay in all cases: DAPPL (digital affinity profiling via proximity ligation, sequencing); 10 mM Tris-HCl pH 7.5, 50 mM NaCl, 1 mM DTT, 4% glycerol, room temperature, 30 min; GST-TFs on glutathione beads, 16-mer random dsDNA library, 0.1% formaldehyde crosslink after washing; high values mean tight binding
# [1] = target: T1, FLI1 (Homo sapiens, UniProt Q01543 1-452); settings: protein: recombinant; tags: N-terminal GST; dsDNA, one strand shown
# T1 sequence: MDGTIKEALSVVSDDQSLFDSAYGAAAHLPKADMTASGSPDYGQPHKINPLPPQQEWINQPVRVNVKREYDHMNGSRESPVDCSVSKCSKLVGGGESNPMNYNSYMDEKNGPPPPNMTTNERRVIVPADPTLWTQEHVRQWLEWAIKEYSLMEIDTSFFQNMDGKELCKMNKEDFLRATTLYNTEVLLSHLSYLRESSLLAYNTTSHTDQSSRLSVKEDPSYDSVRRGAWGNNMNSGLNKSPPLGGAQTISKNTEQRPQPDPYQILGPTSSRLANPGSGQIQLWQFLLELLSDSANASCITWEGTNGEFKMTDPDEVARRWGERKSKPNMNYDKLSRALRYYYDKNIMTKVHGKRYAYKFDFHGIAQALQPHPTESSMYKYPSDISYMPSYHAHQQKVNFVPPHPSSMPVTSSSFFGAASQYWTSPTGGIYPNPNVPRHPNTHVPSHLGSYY
# Method in brief: (§1)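 Yeast served to express human transcription factors as GST fusions, which were then captured on glutathione beads and labelled with DNA barcodes. Pooled with a tag-only sample, they were incubated with 200 nmole of a 16-mer random double-stranded DNA library for 30 min at room temperature in Tris/NaCl/DTT/glycerol buffer, washed, crosslinked with 0.1% formaldehyde, ligated by proximity, amplified by PCR and sequenced. Dividing each hexamer's read frequency for a factor by its frequency for the tag-only sample gives the binding signal.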
# [2] = target: T2, ELK1 (Homo sapiens, UniProt P19419 1-428); settings: protein: recombinant; tags: N-terminal GST; dsDNA, one strand shown
# T2 sequence: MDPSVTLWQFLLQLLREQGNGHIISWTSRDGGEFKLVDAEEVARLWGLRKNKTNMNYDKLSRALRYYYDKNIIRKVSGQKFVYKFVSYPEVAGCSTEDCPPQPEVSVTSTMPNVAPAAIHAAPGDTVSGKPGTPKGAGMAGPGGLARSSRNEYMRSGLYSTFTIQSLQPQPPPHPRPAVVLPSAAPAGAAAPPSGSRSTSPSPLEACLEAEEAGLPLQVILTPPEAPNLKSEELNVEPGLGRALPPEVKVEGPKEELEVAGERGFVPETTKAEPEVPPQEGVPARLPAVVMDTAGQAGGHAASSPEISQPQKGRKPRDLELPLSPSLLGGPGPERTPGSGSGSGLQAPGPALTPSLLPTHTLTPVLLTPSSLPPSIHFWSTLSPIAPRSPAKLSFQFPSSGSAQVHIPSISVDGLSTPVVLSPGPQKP
# Method in brief: as §1
# [3] = target: T3, GABPA (Homo sapiens, UniProt Q06546 1-454); settings: protein: recombinant; tags: N-terminal GST; dsDNA, one strand shown
# T3 sequence: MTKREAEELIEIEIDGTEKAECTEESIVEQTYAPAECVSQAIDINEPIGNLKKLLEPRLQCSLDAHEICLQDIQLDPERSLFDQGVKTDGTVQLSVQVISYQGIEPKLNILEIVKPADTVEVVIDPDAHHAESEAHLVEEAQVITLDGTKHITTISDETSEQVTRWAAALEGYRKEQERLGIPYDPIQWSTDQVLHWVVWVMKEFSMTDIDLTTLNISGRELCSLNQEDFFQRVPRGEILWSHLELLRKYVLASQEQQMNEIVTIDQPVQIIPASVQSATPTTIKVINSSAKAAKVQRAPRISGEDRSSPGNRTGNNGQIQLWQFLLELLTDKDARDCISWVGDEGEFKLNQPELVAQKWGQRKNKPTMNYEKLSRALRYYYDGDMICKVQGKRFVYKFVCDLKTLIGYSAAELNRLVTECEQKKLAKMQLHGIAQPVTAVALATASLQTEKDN
# Method in brief: as §1
# [4] = target: T4, ERG (Homo sapiens, UniProt P11308 1-479); settings: protein: recombinant; tags: N-terminal GST; dsDNA, one strand shown
# T4 sequence: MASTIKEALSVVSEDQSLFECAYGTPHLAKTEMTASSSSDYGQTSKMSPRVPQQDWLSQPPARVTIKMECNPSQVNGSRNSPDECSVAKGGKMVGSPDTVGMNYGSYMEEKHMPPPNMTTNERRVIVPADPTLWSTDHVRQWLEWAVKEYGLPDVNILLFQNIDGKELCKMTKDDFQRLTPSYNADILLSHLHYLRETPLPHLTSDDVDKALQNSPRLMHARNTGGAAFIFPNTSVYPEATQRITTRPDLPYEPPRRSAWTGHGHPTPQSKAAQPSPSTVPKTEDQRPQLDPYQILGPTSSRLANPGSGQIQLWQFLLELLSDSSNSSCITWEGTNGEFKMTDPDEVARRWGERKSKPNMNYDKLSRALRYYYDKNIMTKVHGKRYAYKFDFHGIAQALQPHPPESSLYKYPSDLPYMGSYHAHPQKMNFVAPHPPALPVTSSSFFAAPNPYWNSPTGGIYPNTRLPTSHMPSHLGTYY
# Method in brief: as §1
# [5] = target: ELF1 (Homo sapiens, UniProt P32519 1-619); settings: protein: recombinant; tags: N-terminal GST; dsDNA, one strand shown
# Method in brief: as §1
# [6] = target: T5, EHF (Homo sapiens, UniProt Q9NZC4 1-300); settings: protein: recombinant; tags: N-terminal GST; dsDNA, one strand shown
# T5 sequence: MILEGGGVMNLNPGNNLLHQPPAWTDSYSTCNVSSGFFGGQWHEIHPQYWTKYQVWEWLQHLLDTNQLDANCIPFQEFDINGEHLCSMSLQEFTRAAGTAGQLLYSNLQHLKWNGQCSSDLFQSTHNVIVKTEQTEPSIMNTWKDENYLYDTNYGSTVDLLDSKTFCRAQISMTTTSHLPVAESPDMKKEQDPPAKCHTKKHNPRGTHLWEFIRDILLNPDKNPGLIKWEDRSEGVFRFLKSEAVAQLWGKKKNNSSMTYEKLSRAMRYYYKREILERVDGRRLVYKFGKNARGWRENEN
# Method in brief: as §1
# [7] = target: SPI1 (Homo sapiens, UniProt P17947 1-270); settings: protein: recombinant; tags: N-terminal GST; dsDNA, one strand shown
# Method in brief: as §1
# [8] = target: SPIB (Homo sapiens, UniProt Q01892 1-262); settings: protein: recombinant; tags: N-terminal GST; dsDNA, one strand shown
# Method in brief: as §1
# [9] = target: T6, ELK3 (Homo sapiens, UniProt P41970 1-407); settings: protein: recombinant; tags: N-terminal GST; dsDNA, one strand shown
# T6 sequence: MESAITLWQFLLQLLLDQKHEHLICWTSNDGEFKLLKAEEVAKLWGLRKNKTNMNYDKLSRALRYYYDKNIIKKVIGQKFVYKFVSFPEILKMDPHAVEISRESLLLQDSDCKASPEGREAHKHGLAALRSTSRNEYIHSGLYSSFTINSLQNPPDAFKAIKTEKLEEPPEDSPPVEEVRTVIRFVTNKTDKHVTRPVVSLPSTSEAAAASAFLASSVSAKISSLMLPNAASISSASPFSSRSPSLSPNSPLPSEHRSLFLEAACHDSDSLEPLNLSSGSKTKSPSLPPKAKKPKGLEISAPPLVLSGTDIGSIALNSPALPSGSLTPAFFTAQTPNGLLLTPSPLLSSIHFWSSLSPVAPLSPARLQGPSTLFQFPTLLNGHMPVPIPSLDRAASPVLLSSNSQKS
# Method in brief: as §1
# [10] = target: T7, FEV (Homo sapiens, UniProt Q99581 1-238); settings: protein: recombinant; tags: N-terminal GST; dsDNA, one strand shown
# T7 sequence: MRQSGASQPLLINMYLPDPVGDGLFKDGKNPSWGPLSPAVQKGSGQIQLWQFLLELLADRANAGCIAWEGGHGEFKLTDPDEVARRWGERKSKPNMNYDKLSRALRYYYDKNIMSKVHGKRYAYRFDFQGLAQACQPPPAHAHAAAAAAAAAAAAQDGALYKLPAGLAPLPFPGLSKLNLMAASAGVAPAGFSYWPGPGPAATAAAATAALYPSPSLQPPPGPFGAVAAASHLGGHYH
# Method in brief: as §1
# [11] = target: ETV5 (Homo sapiens, UniProt P41161 1-510); settings: protein: recombinant; tags: N-terminal GST; dsDNA, one strand shown
# Method in brief: as §1
# [12] = target: HSF1 (Homo sapiens, UniProt Q00613 1-529); settings: protein: recombinant; tags: N-terminal GST; chain copies: 3; dsDNA, one strand shown
# Method in brief: as §1
# [13] = target: T8, SPIC (Homo sapiens, UniProt Q8N5J4 1-248); settings: protein: recombinant; tags: N-terminal GST; dsDNA, one strand shown
# T8 sequence: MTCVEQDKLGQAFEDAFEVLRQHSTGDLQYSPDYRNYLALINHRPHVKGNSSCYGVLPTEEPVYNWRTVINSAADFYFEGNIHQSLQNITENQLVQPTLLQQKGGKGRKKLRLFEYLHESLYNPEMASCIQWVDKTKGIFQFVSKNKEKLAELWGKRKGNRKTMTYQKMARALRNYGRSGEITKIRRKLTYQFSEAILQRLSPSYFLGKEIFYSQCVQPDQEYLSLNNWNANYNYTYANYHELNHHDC
# Method in brief: as §1
# [14] = target: ELF4 (Homo sapiens, UniProt Q99607 1-663); settings: protein: recombinant; tags: N-terminal GST; dsDNA, one strand shown
# Method in brief: as §1
# [15] = target: T9, ELK4 (Homo sapiens, UniProt P28324-2 1-405); settings: protein: recombinant; tags: N-terminal GST; dsDNA, one strand shown
# T9 sequence: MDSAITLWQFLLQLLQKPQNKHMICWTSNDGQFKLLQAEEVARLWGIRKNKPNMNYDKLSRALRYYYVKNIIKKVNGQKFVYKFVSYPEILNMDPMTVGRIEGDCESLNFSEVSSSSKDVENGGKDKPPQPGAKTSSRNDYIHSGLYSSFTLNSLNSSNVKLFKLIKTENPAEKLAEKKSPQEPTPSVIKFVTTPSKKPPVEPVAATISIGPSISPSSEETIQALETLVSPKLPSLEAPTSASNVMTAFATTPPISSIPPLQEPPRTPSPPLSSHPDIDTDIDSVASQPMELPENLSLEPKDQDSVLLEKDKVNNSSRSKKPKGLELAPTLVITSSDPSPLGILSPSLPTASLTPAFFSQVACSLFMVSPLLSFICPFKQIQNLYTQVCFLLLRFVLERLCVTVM
# Method in brief: as §1
# [16] = target: T10, ETV2 (Homo sapiens, UniProt O00321 1-342); settings: protein: recombinant; tags: N-terminal GST; dsDNA, one strand shown
# T10 sequence: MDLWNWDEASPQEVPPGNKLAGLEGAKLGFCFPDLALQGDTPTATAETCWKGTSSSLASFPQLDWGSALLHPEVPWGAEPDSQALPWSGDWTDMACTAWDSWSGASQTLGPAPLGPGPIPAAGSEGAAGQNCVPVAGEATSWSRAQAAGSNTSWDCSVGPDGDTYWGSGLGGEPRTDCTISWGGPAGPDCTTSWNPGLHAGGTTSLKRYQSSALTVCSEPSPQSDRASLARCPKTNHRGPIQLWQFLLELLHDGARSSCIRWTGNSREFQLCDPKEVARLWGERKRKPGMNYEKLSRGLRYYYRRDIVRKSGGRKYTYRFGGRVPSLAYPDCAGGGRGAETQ
# Method in brief: as §1
# [17] = target: T11, ELF3 (Homo sapiens, UniProt P78545 1-371); settings: protein: recombinant; tags: N-terminal GST; dsDNA, one strand shown
# T11 sequence: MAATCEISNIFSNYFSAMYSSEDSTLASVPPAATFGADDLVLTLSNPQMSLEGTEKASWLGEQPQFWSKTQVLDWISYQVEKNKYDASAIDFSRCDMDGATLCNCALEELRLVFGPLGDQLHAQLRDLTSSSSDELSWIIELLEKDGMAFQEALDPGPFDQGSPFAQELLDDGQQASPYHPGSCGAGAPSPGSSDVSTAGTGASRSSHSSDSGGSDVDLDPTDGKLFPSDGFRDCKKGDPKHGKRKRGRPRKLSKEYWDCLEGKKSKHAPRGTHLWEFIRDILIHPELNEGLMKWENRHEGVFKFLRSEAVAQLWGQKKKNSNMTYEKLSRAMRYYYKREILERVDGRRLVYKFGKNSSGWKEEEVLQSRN
# Method in brief: as §1
# [18] = target: CRX (Homo sapiens, UniProt O43186 1-299); settings: protein: recombinant; tags: N-terminal GST; dsDNA, one strand shown
# Method in brief: as §1
# [19] = target: ETV1 (Homo sapiens, UniProt P50549 1-477); settings: protein: recombinant; tags: N-terminal GST; dsDNA, one strand shown
# Method in brief: as §1
# Sequence of SPIB (Q01892 whole entry): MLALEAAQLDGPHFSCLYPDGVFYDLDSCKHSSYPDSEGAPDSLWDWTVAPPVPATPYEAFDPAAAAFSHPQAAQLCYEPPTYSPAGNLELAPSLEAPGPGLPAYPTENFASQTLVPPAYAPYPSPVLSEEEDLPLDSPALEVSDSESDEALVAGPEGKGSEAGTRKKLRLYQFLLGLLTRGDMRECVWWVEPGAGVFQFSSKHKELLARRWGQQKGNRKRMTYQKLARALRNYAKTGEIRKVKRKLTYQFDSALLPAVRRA
# Sequence of CRX (O43186 whole entry): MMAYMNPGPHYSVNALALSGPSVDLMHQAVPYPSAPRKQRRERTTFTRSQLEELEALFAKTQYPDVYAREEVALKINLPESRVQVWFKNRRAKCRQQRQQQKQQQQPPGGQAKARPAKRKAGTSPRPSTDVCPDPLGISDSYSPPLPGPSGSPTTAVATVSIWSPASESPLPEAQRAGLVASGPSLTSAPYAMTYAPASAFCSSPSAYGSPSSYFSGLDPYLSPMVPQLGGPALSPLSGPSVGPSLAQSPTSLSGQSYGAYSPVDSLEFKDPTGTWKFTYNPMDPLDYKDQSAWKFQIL
# Sequence of ELF1 (P32519 whole entry): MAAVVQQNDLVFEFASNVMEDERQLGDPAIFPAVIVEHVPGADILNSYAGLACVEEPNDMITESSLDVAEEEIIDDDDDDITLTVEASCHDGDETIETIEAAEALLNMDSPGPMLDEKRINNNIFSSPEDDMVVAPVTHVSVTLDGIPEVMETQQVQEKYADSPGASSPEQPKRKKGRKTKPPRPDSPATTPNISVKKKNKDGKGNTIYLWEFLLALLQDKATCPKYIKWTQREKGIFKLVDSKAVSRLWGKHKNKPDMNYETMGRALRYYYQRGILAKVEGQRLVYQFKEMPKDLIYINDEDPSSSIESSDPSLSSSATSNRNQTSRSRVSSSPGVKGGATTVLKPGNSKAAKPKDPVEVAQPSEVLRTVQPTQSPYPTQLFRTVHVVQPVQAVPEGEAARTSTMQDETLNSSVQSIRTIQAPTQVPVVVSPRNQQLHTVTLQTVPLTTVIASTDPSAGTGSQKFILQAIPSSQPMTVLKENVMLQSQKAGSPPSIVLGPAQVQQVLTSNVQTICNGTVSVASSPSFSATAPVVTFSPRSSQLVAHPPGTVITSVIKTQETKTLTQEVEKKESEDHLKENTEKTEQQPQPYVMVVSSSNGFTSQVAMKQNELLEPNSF
# Sequence of HSF1 (Q00613 whole entry): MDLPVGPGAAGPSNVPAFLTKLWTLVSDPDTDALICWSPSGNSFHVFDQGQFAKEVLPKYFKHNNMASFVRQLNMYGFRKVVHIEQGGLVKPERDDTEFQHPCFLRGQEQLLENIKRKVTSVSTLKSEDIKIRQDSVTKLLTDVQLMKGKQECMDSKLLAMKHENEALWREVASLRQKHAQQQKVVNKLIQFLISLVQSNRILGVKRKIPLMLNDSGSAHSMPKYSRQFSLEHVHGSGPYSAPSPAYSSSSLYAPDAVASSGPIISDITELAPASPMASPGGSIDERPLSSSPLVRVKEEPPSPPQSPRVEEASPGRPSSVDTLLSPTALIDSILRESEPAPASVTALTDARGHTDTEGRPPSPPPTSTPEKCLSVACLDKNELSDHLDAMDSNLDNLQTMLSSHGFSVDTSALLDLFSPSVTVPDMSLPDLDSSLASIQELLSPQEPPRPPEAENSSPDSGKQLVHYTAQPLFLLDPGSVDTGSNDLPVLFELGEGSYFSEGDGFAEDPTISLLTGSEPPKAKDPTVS
# Sequence of ETV5 (P41161 whole entry): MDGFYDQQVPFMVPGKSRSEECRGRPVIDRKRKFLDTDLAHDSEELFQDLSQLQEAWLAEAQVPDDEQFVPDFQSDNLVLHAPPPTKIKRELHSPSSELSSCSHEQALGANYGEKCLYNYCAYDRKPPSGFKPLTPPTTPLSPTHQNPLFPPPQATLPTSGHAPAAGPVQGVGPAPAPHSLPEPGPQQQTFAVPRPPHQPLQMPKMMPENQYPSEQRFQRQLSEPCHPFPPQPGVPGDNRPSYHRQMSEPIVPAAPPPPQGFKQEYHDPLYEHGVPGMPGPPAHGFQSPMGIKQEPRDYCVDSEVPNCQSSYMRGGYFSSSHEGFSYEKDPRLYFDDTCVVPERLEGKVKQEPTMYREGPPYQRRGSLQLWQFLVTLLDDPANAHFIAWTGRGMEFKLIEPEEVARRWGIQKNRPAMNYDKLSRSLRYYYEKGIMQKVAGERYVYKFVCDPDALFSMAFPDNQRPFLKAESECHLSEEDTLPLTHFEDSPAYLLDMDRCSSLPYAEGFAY
# Sequence of ELF4 (Q99607 whole entry): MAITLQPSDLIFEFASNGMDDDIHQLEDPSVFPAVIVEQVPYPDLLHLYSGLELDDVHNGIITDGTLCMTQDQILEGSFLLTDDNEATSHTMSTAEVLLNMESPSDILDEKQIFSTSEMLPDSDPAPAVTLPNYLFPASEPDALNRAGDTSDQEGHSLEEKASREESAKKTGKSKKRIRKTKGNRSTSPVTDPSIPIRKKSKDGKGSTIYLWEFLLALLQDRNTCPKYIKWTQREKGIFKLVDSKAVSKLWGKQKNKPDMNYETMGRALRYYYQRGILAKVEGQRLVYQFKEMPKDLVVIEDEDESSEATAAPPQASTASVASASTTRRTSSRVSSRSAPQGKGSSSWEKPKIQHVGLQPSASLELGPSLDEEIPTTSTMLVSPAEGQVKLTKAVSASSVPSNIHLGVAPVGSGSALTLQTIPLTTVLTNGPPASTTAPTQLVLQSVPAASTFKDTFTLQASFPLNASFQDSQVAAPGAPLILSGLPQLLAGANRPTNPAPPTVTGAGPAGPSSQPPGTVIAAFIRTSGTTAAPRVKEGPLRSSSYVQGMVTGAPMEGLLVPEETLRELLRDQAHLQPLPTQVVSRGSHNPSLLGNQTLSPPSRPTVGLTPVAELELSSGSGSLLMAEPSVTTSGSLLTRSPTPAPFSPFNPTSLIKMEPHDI
# Sequence of ETV1 (P50549 whole entry): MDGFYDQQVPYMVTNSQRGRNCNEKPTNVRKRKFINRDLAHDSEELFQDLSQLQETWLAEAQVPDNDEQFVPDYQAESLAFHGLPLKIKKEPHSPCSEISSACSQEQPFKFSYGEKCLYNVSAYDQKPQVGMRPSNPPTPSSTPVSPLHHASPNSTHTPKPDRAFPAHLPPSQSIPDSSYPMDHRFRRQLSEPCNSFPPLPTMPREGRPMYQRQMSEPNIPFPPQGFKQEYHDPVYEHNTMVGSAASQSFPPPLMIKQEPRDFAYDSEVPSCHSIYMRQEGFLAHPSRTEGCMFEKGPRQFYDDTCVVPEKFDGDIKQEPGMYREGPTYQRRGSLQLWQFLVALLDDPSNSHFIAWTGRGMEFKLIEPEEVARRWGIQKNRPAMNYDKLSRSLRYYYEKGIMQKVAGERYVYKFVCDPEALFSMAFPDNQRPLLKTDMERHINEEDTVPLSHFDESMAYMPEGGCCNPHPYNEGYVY
sequence,measurement,setting,value
ATTATA,binding signal,[1],"1.24 fold enrichment (6-mer frequency, TF over GST control)"
same,binding signal,[2],"1.32 fold enrichment (6-mer frequency, TF over GST control)"
same,binding signal,[3],"1.21 fold enrichment (6-mer frequency, TF over GST control)"
same,binding signal,[4],"1.25 fold enrichment (6-mer frequency, TF over GST control)"
same,binding signal,[5],"1.31 fold enrichment (6-mer frequency, TF over GST control)"
same,binding signal,[6],"1.29 fold enrichment (6-mer frequency, TF over GST control)"
same,binding signal,[7],"1.2 fold enrichment (6-mer frequency, TF over GST control)"
same,binding signal,[8],"1.37 fold enrichment (6-mer frequency, TF over GST control)"
same,binding signal,[9],"1.28 fold enrichment (6-mer frequency, TF over GST control)"
same,binding signal,[10],"1.32 fold enrichment (6-mer frequency, TF over GST control)"
same,binding signal,[11],"1.29 fold enrichment (6-mer frequency, TF over GST control)"
same,binding signal,[12],"2.05 fold enrichment (6-mer frequency, TF over GST control)"
same,binding signal,[13],"1.36 fold enrichment (6-mer frequency, TF over GST control)"
same,binding signal,[14],"1.24 fold enrichment (6-mer frequency, TF over GST control)"
same,binding signal,[15],"1.29 fold enrichment (6-mer frequency, TF over GST control)"
same,binding signal,[16],"1.42 fold enrichment (6-mer frequency, TF over GST control)"
same,binding signal,[17],"1.39 fold enrichment (6-mer frequency, TF over GST control)"
same,binding signal,[18],"3.2 fold enrichment (6-mer frequency, TF over GST control)"
same,binding signal,[19],"1.3 fold enrichment (6-mer frequency, TF over GST control)"

# Source: PMC7862700, “An all-to-all approach to the identification of sequence-specific readers for epigenetic DNA modifications on cytosine”
